Experimental data from PubChem BioAssay (NCI).
About 83,000 compounds went through this panel and 20% of them were active in at least one assay; those are over-represented in the sample as a whole.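 Cell lines were cultured in 96-well plates, exposed to a single compound concentration, and assessed for percent growth 48 hours later.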 Values without a mark were called inactive. Calls of active or inactive are those of the source.

tested on: SK-MEL-5 melanoma; assay: NCI-60 one-dose screen, 48 h (100 = growth as untreated, 0 = no growth, -100 = all killed); conditions: 10 µM unless noted
Experimental: Growth inhibition of the SK-MEL-5 human tumor cell line is measured as a screen for anti-cancer activity. Cells are grown in 96 well plates and exposed to the test compound for 48 hours. Compounds are tested at a single concentration, which is 10^-5 M for most compounds. The reported endpoint is percent growth (GI% or GIPRCNT), where numbers from 0 - 100% represent growth inhibition, and numbers from -100% - 0 represent cell death. For example, a value of 40 represents 60% growth inhibition. A value of 0 means no net growth occurred over the course of the experiment. A value of -40 indicates 40% of cells at the beginning of the experiment died by the end of the experiment. A value of -100 means all cells are dead at the end of the experiment.
NCI-60 Human Tumor Cell Lines Screen was performed using the standard one-dose NCI protocol, which is described in more detail at https://dtp.cancer.gov/discovery_development/nci-60/default.htm.
Compounds with GIPRCNT values below 10 were considered active. Activity score was based on GIPRCNT using the following formula: […]
Score is 0 for GIPRCNT values of 100 or above, 50 for GIPRCNT values of 0, and 100 for GIPRCNT values of -100.

Row | Structure (SMILES) | growth
1 | O=C1c2cccc3cccc(c23)C(=O)N1Nc1nc(NC2CCCCC2)nc(N2CCOCC2)n1 | 92.7%
2 | CN(C)c1ccc2nc3ccc(=[N+](C)C)c([N+](=O)[O-])c-3sc2c1 | 19.5%
3 | CCOC(=O)Nc1ccc(C(=O)/C=C/c2ccccc2)cc1 | 92.2%
4 | O=C1/C(=C/c2ccccc2[N+](=O)[O-])Oc2ccc(O)c(O)c21 | 62%
5 | COc1cccc(Cc2cc(-c3ccccc3)nn(CC(=O)c3ccccc3)c2=O)c1 | 39.4%
6 | CN1C(=C2C(=O)OC(C)(C)OC2=O)CCC1C(=O)NCc1ccc(Cl)cc1Cl (stereo not given) | 91.6%
7 | NCCCNc1nc2ccccc2c2c(=O)c3cc(F)cc(Cl)c3sc12 | 98.3%
8 | COc1ccc(-c2nc(NN)c3c(C)nn(-c4ccc(F)cc4)c3n2)cc1 | 40.7%
9 | CN(C)CCS(=O)(=O)Nc1cc(-c2ccc3ncc(C#N)c(Nc4ccc(F)c(Cl)c4)c3c2)cnc1Cl | -89.8% (active)
10 | C=CCNc1ccc2c3c(cccc13)C(=O)N(N1C(=O)c3cccc4cccc(c34)C1=O)C2=O | 102%
11 | COc1cc2cc(Oc3ccc(NC(=O)Nc4ccc(Cl)c(C(F)(F)F)c4)cc3)c(C)nc2cc1OCCN1CCOCC1 | -34.7% (active)
12 | Cc1oc2nc[nH]c(=O)c2c1C(=O)/C=C/c1ccc(Br)cc1 | 8.55% (active)
13 | COc1cc2cc(Oc3ccc(NC(=O)Nc4ccc(Cl)c(Cl)c4)cc3)c(C)nc2cc1OCCN1CCOCC1 | 50.8%
14 | CCCCCCNC(=O)Oc1ccc(/C(=C(\C)c2ccc(Cl)cc2)c2ccc(OCCN3CCCCC3)cc2)cc1 | 25%
15 | C=C1C(=O)O[C@H]2[C@H]1CC/C(COC(=O)CCSSCCC(=O)OC/C1=C/CC[C@@]3(C)O[C@H]3[C@H]3OC(=O)C(=C)[C@@H]3CC1)=C\CC[C@@]1(C)O[C@@H]21 | 41.7%
16 | C/C(=C(/c1ccccc1)c1ccc(N2C(=O)c3cccc4c(N5CCN(C)CC5)ccc(c34)C2=O)cc1)c1ccccc1 | 76.3%
17 | COc1ccc(C(=O)C(C)C)c2ccccc12 | 109%
18 | OC(c1ccccc1)C(NC(Cc1ccccc1)c1ccccc1)c1ccccc1 (stereo not given) | 94.6%
19 | COc1ccc(C2CC(c3ccc(Nc4nc(Nc5ccc(F)cc5)nc(Nc5ccc(Cl)cc5)n4)cc3)=NN2C(C)=O)cc1 (stereo not given) | 92%
20 | C=C1C(=O)O[C@H]2[C@H]1CC/C(COC(=O)NCCOCCOCC(=O)Nc1ccc(OC)c(C(N)=O)c1O)=C\CC[C@@]1(C)O[C@@H]21 | 84.9%

Row | Structure (SMILES) | growth
21 | O=C(O)C(c1ccccc1)N1C(=O)CSC1=S (stereo not given) | 102%
22 | c1ccc(-c2nc3sc(-c4ccccc4)cn3n2)cc1 | 80%
23 | CCOC(=O)Cn1c(C)c(/C=N/NC(=O)c2cc3c(ccc4ccccc43)o2)c2ccccc21 | 7.35% (active)
24 | O=CN1N=C(c2ccc(Nc3ccnc4cc(Cl)ccc34)cc2)CC1c1ccccc1 (stereo not given) | 1.49% (active)
25 | Cc1cc(=O)oc2cc(OC(=O)CN3CCN(C)CC3)ccc12 | 101%
26 | Cc1c(C(=O)NCCN2CCOCC2)cn2ncnc(Oc3ccc(NC(=O)Nc4ccc(Cl)c(C(F)(F)F)c4)cc3)c12 | 6.48% (active)
27 | O=C(/C=C/c1sc(Cl)nc1Cl)c1ccc(F)cc1 | 93.6%
28 | Cc1ccc(/C=C(\C#N)n2nc3cccc(F)c3n2)cc1 | 89.9%
29 | COc1ccc(-c2cc3c4c(nc5ccccc5c4c2)CC(c2cc(OC)c(OC)c(OC)c2)O3)cc1 (stereo not given) | 62.6%
30 | CC/C=C\C[C@@H]1C/C=C2/C(=O)C=C[C@H]2C/C=C\CCCC(=O)O1 | -89.3% (active)
31 | Cc1ccc(-c2nc(N3CCN(C(=O)c4ccc(OC(F)(F)F)cc4)CC3)c3ccccc3n2)cc1 | 81.5%
32 | N#Cc1c(Nc2cccc(Cl)c2)sc(C(=O)c2cc3cc(Cl)ccc3o2)c1N | 73.4%
33 | CCN(CC)CCNC(=O)c1cn2ncnc(Oc3ccc(NC(=O)Nc4ccc(Cl)c(C(F)(F)F)c4)cc3)c2c1C | -99% (active)
34 | O=C(N/N=C/[C@@H](O)[C@H](O)[C@H](O)CO)c1ccc(NC(=O)c2cccnc2)cc1 | 106%
35 | NCCNc1nc2ccccc2c2c(=O)c3cccc(F)c3sc12 | 88.2%
36 | COc1ccc(-c2csc(NC(=O)N3CCN(c4cc5c(cc4F)c(=O)c(C(=O)O)cn5C4CC4)CC3)n2)cc1 | -39.9% (active)
37 | CCCCNc1nc(NN2C(=O)c3cccc4cccc(c34)C2=O)nc(-n2cnc3ccccc32)n1 | 75.6%
38 | COc1c(B(O)O)cc(F)cc1-c1nc2ccc3[nH]ncc3c2c2c1CCCC2 | 17.1%
39 | Cc1cc(Cl)ccc1NS(=O)(=O)c1ccc(-c2cnc(C3CC3)o2)cc1 | 20.4%
40 | CC[C@H](C)C(=O)O[C@H]1CCC=C2C=C[C@H](C)[C@H](CC[C@@H]3CC=CC(=O)O3)[C@H]21 | 77%
